Tb PYK inh: qHTS of Trypanosoma Brucei Inhibitors | actives 0.12% (n = 410,000) | pyruvate kinase (Trypanosoma brucei), Q57TT1 | TbPYK enzyme, Kinase-Glo Plus ATP luminescence, 45 min | AID 624173, 2012 | Potency, µM (highest dose often 76.8 µM), inactives show at the top dose activity, negative = inhibition, usual class: inhibitors; note: nearly all actives have a fitted effect of over 50% in size
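Quantitative HTS: titrated library compounds versus trypanosomal pyruvate kinase in TEA buffer (pH 7.2) containing KCl, MgCl2, BSA and Tween-20. Reactions were initiated with ADP, 130 uM final. Kinase-Glo Plus luminescence was read after 45 min at RT.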
LmPK inhibitor: qHTS Assay for Inhibitors of Leishmania Mexicana Pyruvate Kinase (LmPK); Q27686; purified LmPK, Kinase-Glo ATP luminescence, 1 h; Potency, µM (top dose mostly 57.5 µM), inactives show at the top dose activity change, negative = inhibition, hits mostly inhibitors; actives 0.37% (n = 290,000)
Target sequence (Q27686 whole entry, looked up): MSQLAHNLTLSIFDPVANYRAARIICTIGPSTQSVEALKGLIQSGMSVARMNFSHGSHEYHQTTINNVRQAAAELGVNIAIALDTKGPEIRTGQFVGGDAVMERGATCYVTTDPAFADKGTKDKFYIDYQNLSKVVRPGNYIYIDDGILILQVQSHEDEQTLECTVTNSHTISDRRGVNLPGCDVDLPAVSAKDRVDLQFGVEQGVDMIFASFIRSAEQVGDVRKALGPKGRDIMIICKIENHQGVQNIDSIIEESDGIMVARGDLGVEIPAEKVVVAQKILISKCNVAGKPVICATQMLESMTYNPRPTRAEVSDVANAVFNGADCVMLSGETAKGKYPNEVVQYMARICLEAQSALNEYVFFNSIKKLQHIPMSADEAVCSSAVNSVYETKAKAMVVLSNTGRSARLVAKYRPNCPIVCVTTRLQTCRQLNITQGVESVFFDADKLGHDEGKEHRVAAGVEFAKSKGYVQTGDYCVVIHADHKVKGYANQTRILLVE
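Pyruvate kinase activity monitored as ATP production (luciferase luminescence). Conditions: 0.1 nM enzyme, 0.5 mM PEP, 0.1 mM ADP, 1 h, RT; normalized against uninhibited and no-enzyme wells.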
Sm TGR block: qHTS Assay for the Inhibitors of Schistosoma Mansoni Peroxiredoxins; Potency, µM (highest dose often 114 µM), for inactives: at the top dose activity change, negative = inhibition, most hits filed as inhibitors; actives 3% (n = 360,000); Schistosoma mansoni thioredoxin glutathione reductase (TGR), Q962Y6; purified TGR, DTNB reduction, TNB absorbance 405 nm; AID 485364, 2010; note: nearly all actives have a fitted effect of over 60% in size
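TGR 20 nM + NADPH 100 uM (dispensed conc.), cpd preinc 15 min RT; start with NADPH (500 uM addition) then DTNB (15 mM addition). Kinetic TNB absorbance, 405 nm filter. Four-parameter Hill fit across titration.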
FBPA Giardia inh: qHTS Assay for Inhibitors of Fructose-1,6-bisphosphate Aldolase from Giardia Lamblia; A8B2U2; purified Giardia FBPA; Potency, µM (series often up to 59.6 µM), for inactives: at the top dose activity, negative = inhibition, actives largely listed as inhibitors; actives 0.71% (n = 290,000); AID 2451, 2010; note: nearly all actives have a fitted effect of over 55% in size
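40 nM FBPA preincubated 10 min at RT with compound (up to 57.5 uM final), then substrate plus GAPDH/TPI/NAD/arsenate coupling and diaphorase/resazurin added. Fluorescence read after 20 min at RT, 525/598 nm.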
RE007 growth inh: qHTS Assay for Inhibitors of the HIV-1 protein Vpr. S. pombe RE007 Vpr strain, BacTiter-Glo ATP luminescence, 24 h. AID 651644, 2012. Potency, µM (top dose mostly 92.2 µM), without a hit: at the highest dose activity change, negative = less growth, hits mostly inhibitors. actives 0.21% (n = 360,000); active = well fitted falling curve with a large enough effect; inconclusive = small, poorly fitted or top-dose-only effect; inactive = no such curve, though single readings can be large or run the other way; note: nearly all actives have a fitted effect of over 50% in size
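Fission yeast RE007 carrying one integrated HIV-1 vpr copy, seeded at OD 0.01 in PMG+AL medium with 23 nL pinned compound. Grown 24 h at 30 degrees; viability read by BacTiter-Glo luminescence after 5 min.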
An asterisk follows results filed as active; [ ] = remark or other dose. Rows were chosen to be rich in hits. Some 3.3% of all compounds tested hit in one or more screens of this group. Unless noted, calls come from the whole dose curve; as a rule, active = well fitted curve in the direction sought with a large enough effect; inconclusive = small, poorly fitted or top-dose-only effect, or another doubt; inactive = no such curve, though single readings can be large; an effect the other way counts as inactive or inconclusive. % is set by controls: 0 for no effect and ±100 for the full control effect; potency is the fitted concentration of half-maximal effect.

CC(=O)c1ccc(-c2nnc(CCC(=O)N(C)Cc3cccc4cnccc34)o2)s1 was read as Tb PYK inh 6%, LmPK inhibitor 0%, Sm TGR block 40µM*, FBPA Giardia inh -3% and RE007 growth inh -19%.
N=C1SCC(=O)N1c1ncc(Cc2ccccc2Cl)s1 was read as Tb PYK inh -9%, LmPK inhibitor -3%, Sm TGR block 8%, FBPA Giardia inh inconclusive and RE007 growth inh inconclusive.
`Cc1cc(C)c(S(=O)(=O)Oc2ccccc2[N+](=O)[O-])c(C)c1` gave Tb PYK inh -8% and RE007 growth inh 9%.
CCC(C)[C@H](NC(=O)NC1CCCc2ccccc21)C(=O)O (stereo partly specified) was read as Tb PYK inh 1%, LmPK inhibitor 0%, Sm TGR block -16%, FBPA Giardia inh -2% and RE007 growth inh 6%.
CCOc1cccc2cc(C(=O)Oc3ccc(OC)cc3)c(=O)oc12 was read as Tb PYK inh -14%, LmPK inhibitor -7%, Sm TGR block 40µM*, FBPA Giardia inh -6% and RE007 growth inh 3%.
For Cc1oc(-c2ccccc2F)nc1CS(=O)CC(=O)NC1CC1 (stereo unspecified) the results were Tb PYK inh 3%, LmPK inhibitor -3%, Sm TGR block inconclusive, FBPA Giardia inh 10% and RE007 growth inh -9%.
COc1cc(-c2c(C#N)c(N)nc3c2CCCC3)ccc1O was read as Tb PYK inh inconclusive, LmPK inhibitor -1%, Sm TGR block 20µM*, FBPA Giardia inh -5% and RE007 growth inh -15%.
Screening COc1ccc(-c2c3c(=O)n(C)c(=O)n(C)c3cn2Cc2cccnc2)cc1 returned Tb PYK inh 0%, LmPK inhibitor 3%, Sm TGR block inconclusive, FBPA Giardia inh -25% and RE007 growth inh -17%.
`Cc1ccc(-c2nc(CS(=O)CC(=O)O)c(C)o2)cc1` (stereo unspecified) gave Tb PYK inh 2% and Sm TGR block -15%.
Screening Cc1ccc(S(=O)(=O)N(C)C)cc1NC(=S)Nc1ccc2cn[nH]c2c1 returned Tb PYK inh -3%, LmPK inhibitor 5%, Sm TGR block 18µM*, FBPA Giardia inh -12% and RE007 growth inh 9%.
`Cc1ccc(CN2CCN(Cc3nc4ccccc4nc3C)CC2CCO)cc1` (stereo unspecified) gave Tb PYK inh -7%, LmPK inhibitor 2%, Sm TGR block 32µM*, FBPA Giardia inh 3% and RE007 growth inh -12%.
`COc1cc(/C=C/C(=O)OCC(=O)N2CC(=O)Nc3ccccc32)ccc1O` gave Tb PYK inh -2%, LmPK inhibitor -6%, Sm TGR block 45µM*, FBPA Giardia inh -3% and RE007 growth inh 5%.
Cc1ccsc1C1Nc2ccc3ncccc3c2C2=C1C(=O)CC(C)(C)C2 (stereo unspecified) was read as Tb PYK inh 4%, LmPK inhibitor 2%, Sm TGR block 3%, FBPA Giardia inh inconclusive and RE007 growth inh 0%.
Oc1c(CN2CCN(c3ccccc3)CC2)cc(Br)c2cccnc12 was read as Tb PYK inh 3%, LmPK inhibitor -3%, Sm TGR block 40µM*, FBPA Giardia inh -23% and RE007 growth inh 3%.
For COC(=O)/C(=C\c1ccc([N+](=O)[O-])o1)NC(=O)c1ccccc1 the results were Tb PYK inh 6%, LmPK inhibitor -6%, Sm TGR block inconclusive, FBPA Giardia inh -4% and RE007 growth inh -4%.
For CC(=O)c1ccc(NC(=S)Nc2ccc(Br)c(Cl)c2)cc1 the results were Tb PYK inh -3%, LmPK inhibitor 2%, Sm TGR block 22µM*, FBPA Giardia inh -17% and RE007 growth inh 2%.
For Cc1cc(C)c(NC(=O)CNC(=O)c2cc([N+](=O)[O-])ccc2N2CCOCC2)c(C)c1 the results were Tb PYK inh -1%, Sm TGR block -7% and RE007 growth inh 7%.
For O=C(C#Cc1ccccc1)c1ccc([N+](=O)[O-])cc1 the results were Tb PYK inh 2%, LmPK inhibitor 6%, Sm TGR block 0.32µM*, FBPA Giardia inh 0% and RE007 growth inh -26%.
COc1cccc(/C=N/Nc2ncccc2[N+](=O)[O-])c1OC was read as Tb PYK inh inconclusive, LmPK inhibitor 14µM*, Sm TGR block -3%, FBPA Giardia inh -3% and RE007 growth inh inconclusive.
O=S(=O)(c1ccccc1)N1CCN(C2CCN(Cc3ccccc3)CC2)CC1 was read as Tb PYK inh -2%, LmPK inhibitor 1%, Sm TGR block 3%, FBPA Giardia inh 7% and RE007 growth inh -2%.
Screening O=C1C=CC(=Nc2cccc3c2C(=O)c2ccccc2-3)O1 returned Tb PYK inh 8% and RE007 growth inh 1%.
Screening CCOC(=O)C1=C(C)N=c2s/c(=C3/C(=O)Nc4ccccc43)c(=O)n2C1c1ccc(C)cc1 (stereo unspecified) returned Tb PYK inh -10%, LmPK inhibitor -15%, Sm TGR block 20µM*, FBPA Giardia inh -7% and RE007 growth inh -7%.
`O=C(Nc1cc(N2CCOCC2)ncn1)NC1(C(F)(F)F)Oc2ccccc2O1` gave Tb PYK inh -3%, LmPK inhibitor -4%, Sm TGR block 13µM*, FBPA Giardia inh 2% and RE007 growth inh -15%.
`COc1ccc(CNC(=O)CCS(=O)(=O)c2ccc3c(c2)NC(=O)CS3)cc1` gave Tb PYK inh 3%, LmPK inhibitor 0%, Sm TGR block 13µM*, FBPA Giardia inh -4% and RE007 growth inh 1%.
Cc1cnc(C(=O)NCc2ccc(F)cc2)cn1 was read as Tb PYK inh -11%, LmPK inhibitor 1%, Sm TGR block 7%, FBPA Giardia inh 7% and RE007 growth inh 23%.
Screening CCN(CC)CCN=Cc1c(O)n(CCc2ccccc2)c(=O)[nH]c1=O returned Tb PYK inh 1%, LmPK inhibitor 4%, Sm TGR block 25µM*, FBPA Giardia inh 0% and RE007 growth inh -2%.
For CCN1C(=O)NC(=O)/C(=C\c2cn(CC(=O)O)c3ccccc23)C1=O the results were LmPK inhibitor -2%, Sm TGR block inconclusive and FBPA Giardia inh -3%.
CCOC(=O)C1=C(C)OC(N)=C(C#N)C1c1ccc(OC)c(CSc2ccccn2)c1 (stereo unspecified) was read as Tb PYK inh 2%, LmPK inhibitor 3%, Sm TGR block 25µM*, FBPA Giardia inh -8% and RE007 growth inh -4%.
CC#CCN(Cc1ccco1)C(=O)c1ccc(OC2CCN(Cc3ccccn3)CC2)cc1 was read as Tb PYK inh 4%, LmPK inhibitor -1%, Sm TGR block 79µM* and RE007 growth inh -15%.
`C#CCNC(=O)C1=C[C@@H](c2ccc(C(F)(F)F)cc2)C[C@@H](OCCCCO)O1` gave Tb PYK inh 2%, LmPK inhibitor 5%, Sm TGR block 22µM*, FBPA Giardia inh -21% and RE007 growth inh 7%.
Screening COc1cccc(NC2c3ccccc3C(=O)N2Cc2ccco2)c1 (stereo unspecified) returned Tb PYK inh -13%, LmPK inhibitor 7%, Sm TGR block 40µM*, FBPA Giardia inh -24% and RE007 growth inh 7%.
COc1ccc(CCNC(=O)COc2cc(C)cc3oc(=O)cc(C)c23)cc1OC was read as Tb PYK inh 5%, LmPK inhibitor 5%, Sm TGR block 11% and RE007 growth inh -5%.
